Data published in ChEMBL document CHEMBL1961873, “Compounds: GSK PKIS; Assays: Nanosyn kinase panel” (2012).

Key:
[1] = biological target: Sphingosine kinase 1 (Homo sapiens) (UniProt Q9NYA1); conditions: at 1 µM;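 note: mean SPHK1 inhibition value reported from the GSK PKIS kinase panel screen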
[2] = biological target: T1, Sphingosine kinase 2 (Homo sapiens) (UniProt Q9NRA0); conditions: at 0.1 µM
T1 sequence (whole entry): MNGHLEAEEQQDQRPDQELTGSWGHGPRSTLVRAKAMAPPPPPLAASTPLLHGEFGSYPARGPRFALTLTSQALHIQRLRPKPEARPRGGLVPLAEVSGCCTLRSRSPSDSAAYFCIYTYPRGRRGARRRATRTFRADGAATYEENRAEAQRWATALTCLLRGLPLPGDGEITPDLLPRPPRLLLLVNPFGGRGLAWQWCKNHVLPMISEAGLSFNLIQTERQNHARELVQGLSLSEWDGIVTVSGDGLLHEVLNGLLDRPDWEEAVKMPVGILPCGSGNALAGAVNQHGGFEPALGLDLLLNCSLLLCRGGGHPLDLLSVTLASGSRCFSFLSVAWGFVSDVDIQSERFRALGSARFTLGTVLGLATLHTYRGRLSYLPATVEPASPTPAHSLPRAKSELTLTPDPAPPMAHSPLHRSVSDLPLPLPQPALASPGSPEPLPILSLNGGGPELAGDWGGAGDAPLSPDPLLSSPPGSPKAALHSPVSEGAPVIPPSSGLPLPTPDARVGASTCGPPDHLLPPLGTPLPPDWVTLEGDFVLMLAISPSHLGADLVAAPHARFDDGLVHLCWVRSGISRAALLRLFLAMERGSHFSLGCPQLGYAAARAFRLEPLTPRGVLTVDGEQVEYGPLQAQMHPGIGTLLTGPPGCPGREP

[3] = biological target: T1, Sphingosine kinase 2 (Homo sapiens); conditions: at 1 µM
[4] = biological target: Casein kinase II subunit alpha (Homo sapiens) (UniProt P68400); conditions: at 0.1 µM
[5] = biological target: Casein kinase II subunit alpha (Homo sapiens) (UniProt P68400); conditions: at 1 µM
[6] = biological target: T2, Inhibitor of nuclear factor kappa-B kinase subunit alpha (Homo sapiens) (UniProt O15111); conditions: at 0.1 µM
T2 sequence (whole entry): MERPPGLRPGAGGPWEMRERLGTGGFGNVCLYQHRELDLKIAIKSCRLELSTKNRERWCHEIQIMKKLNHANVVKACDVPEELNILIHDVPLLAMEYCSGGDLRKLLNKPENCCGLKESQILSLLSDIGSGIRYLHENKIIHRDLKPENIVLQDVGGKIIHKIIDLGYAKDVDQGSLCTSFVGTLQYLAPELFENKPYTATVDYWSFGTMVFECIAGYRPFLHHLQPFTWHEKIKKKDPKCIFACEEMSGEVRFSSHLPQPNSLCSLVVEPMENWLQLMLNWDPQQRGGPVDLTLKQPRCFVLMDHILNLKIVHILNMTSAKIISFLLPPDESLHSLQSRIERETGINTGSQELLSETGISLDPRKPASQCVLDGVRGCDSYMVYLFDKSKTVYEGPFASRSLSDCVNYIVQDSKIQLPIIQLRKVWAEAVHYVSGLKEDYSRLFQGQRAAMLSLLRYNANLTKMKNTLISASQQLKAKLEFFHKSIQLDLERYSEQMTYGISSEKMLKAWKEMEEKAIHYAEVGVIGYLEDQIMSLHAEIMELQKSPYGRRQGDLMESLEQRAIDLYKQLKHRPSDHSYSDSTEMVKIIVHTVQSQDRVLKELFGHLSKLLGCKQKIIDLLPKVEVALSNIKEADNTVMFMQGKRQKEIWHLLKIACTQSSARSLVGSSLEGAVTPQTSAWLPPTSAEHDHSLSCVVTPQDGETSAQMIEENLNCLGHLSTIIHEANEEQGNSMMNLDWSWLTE

[7] = biological target: T2, Inhibitor of nuclear factor kappa-B kinase subunit alpha (Homo sapiens); conditions: at 1 µM
[8] = biological target: T3, Inhibitor of nuclear factor kappa-B kinase subunit beta (Homo sapiens) (UniProt O14920); conditions: at 0.1 µM
T3 sequence (whole entry): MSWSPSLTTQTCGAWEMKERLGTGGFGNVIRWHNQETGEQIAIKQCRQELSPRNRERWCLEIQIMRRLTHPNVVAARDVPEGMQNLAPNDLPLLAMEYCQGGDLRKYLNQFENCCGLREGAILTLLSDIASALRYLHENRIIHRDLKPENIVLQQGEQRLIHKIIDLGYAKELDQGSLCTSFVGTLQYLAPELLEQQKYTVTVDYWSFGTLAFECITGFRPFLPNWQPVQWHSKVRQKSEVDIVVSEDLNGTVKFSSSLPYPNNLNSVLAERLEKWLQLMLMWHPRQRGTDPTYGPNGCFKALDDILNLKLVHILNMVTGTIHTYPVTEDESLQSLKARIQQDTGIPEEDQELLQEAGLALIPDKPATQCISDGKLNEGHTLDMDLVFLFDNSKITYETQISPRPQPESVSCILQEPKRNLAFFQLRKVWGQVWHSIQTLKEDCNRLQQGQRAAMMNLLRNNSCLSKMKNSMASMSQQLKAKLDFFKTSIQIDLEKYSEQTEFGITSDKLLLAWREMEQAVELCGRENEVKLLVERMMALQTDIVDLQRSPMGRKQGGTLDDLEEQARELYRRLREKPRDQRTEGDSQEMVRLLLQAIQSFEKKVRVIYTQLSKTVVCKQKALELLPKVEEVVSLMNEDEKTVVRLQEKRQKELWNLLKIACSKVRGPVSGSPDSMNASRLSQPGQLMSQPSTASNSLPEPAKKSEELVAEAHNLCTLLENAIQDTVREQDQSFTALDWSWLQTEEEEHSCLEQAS

[9] = biological target: T3, Inhibitor of nuclear factor kappa-B kinase subunit beta (Homo sapiens); conditions: at 1 µM
[10] = biological target: T4, Inhibitor of nuclear factor kappa-B kinase subunit epsilon (Homo sapiens) (UniProt Q14164); conditions: at 0.1 µM
T4 sequence (whole entry): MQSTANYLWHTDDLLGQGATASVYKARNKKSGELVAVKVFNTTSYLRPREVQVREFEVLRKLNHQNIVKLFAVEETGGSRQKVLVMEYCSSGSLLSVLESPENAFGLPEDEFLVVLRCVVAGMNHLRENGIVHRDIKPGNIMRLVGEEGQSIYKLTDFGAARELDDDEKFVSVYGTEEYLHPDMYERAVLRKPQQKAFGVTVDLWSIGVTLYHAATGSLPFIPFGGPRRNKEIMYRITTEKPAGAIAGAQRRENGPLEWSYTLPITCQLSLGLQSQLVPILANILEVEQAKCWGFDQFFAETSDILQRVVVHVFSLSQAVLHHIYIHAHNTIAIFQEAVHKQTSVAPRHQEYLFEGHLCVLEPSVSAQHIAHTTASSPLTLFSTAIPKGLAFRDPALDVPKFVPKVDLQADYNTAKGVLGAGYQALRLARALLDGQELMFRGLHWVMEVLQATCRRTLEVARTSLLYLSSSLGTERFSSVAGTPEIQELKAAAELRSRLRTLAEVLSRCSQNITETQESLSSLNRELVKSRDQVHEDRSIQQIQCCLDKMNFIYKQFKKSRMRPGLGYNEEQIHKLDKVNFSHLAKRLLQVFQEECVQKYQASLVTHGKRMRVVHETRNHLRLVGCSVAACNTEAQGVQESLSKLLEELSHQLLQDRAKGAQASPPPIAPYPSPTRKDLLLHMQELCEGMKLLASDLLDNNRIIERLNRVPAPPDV

[11] = biological target: T4, Inhibitor of nuclear factor kappa-B kinase subunit epsilon (Homo sapiens); conditions: at 1 µM
[12] = biological target: T5, Serine/threonine-protein kinase Nek1 (Homo sapiens) (UniProt Q96PY6); conditions: at 0.1 µM
T5 sequence (whole entry): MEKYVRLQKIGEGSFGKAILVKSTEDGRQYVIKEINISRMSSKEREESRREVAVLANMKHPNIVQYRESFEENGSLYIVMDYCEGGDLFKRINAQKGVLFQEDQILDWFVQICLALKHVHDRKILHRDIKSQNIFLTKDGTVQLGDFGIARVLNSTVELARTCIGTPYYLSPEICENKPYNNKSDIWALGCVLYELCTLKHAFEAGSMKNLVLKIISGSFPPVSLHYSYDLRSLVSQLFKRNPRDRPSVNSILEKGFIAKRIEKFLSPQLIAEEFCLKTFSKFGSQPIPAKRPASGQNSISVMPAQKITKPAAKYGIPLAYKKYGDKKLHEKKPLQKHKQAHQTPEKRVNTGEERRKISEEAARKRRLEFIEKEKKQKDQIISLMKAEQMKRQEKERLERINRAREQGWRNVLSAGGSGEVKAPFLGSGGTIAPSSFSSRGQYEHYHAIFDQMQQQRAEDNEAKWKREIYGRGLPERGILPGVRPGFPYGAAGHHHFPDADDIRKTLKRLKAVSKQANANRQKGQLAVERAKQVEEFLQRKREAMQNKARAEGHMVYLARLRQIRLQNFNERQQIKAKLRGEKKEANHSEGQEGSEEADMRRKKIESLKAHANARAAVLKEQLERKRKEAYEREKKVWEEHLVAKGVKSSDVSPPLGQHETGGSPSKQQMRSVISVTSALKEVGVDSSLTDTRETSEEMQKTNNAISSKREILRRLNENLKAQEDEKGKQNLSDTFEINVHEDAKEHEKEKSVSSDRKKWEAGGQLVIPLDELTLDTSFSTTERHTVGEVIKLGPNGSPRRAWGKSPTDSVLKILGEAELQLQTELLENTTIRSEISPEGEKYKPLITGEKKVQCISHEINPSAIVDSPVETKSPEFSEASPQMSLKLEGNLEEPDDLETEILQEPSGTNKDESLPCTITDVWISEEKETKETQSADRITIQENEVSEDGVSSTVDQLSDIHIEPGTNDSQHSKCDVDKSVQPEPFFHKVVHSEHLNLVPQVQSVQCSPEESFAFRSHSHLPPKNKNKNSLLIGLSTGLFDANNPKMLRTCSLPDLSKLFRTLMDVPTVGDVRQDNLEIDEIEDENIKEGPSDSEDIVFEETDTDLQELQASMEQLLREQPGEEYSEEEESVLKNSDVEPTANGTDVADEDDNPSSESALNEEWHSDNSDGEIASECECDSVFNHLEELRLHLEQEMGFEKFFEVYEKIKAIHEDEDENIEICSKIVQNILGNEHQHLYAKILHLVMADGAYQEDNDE

[13] = biological target: T5, Serine/threonine-protein kinase Nek1 (Homo sapiens); conditions: at 1 µM
[14] = biological target: T6, Serine/threonine-protein kinase Nek2 (Homo sapiens) (UniProt P51955); conditions: at 0.1 µM
T6 sequence (whole entry): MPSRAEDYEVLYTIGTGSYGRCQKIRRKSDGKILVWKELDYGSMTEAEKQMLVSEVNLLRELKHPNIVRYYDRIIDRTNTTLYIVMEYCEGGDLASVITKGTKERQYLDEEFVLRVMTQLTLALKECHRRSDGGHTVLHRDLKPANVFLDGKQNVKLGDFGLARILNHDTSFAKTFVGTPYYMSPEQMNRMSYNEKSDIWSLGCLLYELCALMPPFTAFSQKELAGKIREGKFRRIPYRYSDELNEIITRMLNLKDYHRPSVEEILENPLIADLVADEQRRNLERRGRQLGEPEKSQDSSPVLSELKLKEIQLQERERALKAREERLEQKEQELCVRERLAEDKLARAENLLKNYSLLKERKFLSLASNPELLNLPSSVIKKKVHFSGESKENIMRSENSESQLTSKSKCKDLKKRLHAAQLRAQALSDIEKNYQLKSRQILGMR

[15] = biological target: T6, Serine/threonine-protein kinase Nek2 (Homo sapiens); conditions: at 1 µM
[16] = biological target: Serine/threonine-protein kinase Nek6 (Homo sapiens) (UniProt Q9HC98); conditions: at 0.1 µM
[17] = biological target: Serine/threonine-protein kinase Nek6 (Homo sapiens) (UniProt Q9HC98); conditions: at 1 µM
[18] = biological target: Serine/threonine-protein kinase Nek7 (Homo sapiens) (UniProt Q8TDX7); conditions: at 0.1 µM
[19] = biological target: Serine/threonine-protein kinase Nek7 (Homo sapiens) (UniProt Q8TDX7); conditions: at 1 µM
[20] = biological target: T7, Serine/threonine-protein kinase Nek9 (Homo sapiens) (UniProt Q8TD19); conditions: at 0.1 µM;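 note: reported value is the mean percent inhibition of NEK9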
T7 sequence (whole entry): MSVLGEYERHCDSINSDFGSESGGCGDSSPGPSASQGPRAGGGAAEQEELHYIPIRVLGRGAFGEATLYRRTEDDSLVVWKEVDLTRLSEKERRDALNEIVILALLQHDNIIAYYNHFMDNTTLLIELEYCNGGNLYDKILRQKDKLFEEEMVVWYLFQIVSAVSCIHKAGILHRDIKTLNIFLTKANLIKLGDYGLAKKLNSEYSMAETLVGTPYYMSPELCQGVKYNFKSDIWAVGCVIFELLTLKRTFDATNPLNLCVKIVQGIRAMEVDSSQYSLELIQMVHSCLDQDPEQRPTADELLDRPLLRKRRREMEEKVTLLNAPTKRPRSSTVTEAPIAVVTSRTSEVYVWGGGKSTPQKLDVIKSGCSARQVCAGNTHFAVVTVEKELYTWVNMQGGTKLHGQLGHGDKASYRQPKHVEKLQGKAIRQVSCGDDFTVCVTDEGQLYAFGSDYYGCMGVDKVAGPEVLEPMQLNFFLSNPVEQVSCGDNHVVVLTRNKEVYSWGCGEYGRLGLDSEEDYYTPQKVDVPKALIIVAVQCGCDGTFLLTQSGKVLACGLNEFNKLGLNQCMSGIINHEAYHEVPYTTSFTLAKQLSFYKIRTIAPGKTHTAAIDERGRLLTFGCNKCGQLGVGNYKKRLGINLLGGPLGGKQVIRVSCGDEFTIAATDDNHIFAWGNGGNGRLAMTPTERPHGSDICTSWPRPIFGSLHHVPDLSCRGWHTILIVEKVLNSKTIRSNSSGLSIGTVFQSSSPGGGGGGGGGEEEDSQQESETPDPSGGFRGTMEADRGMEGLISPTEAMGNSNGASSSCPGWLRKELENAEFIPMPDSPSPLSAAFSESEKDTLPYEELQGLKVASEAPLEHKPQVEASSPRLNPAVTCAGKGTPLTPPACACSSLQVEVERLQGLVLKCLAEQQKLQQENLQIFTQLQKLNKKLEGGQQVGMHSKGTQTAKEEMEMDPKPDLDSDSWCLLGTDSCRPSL

Sequence of Serine/threonine-protein kinase Nek6 (Homo sapiens) (Q9HC98 whole entry): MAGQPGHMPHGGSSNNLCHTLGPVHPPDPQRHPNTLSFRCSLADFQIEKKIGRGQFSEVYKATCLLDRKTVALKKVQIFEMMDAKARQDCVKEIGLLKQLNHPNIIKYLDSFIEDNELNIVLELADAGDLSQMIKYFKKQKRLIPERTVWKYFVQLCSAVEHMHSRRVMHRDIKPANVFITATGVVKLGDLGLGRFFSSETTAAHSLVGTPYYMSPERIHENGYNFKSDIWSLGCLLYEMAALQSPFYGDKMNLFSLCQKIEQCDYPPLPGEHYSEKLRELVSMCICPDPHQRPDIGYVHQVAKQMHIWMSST
Sequence of Serine/threonine-protein kinase Nek7 (Homo sapiens) (Q8TDX7 whole entry, looked up): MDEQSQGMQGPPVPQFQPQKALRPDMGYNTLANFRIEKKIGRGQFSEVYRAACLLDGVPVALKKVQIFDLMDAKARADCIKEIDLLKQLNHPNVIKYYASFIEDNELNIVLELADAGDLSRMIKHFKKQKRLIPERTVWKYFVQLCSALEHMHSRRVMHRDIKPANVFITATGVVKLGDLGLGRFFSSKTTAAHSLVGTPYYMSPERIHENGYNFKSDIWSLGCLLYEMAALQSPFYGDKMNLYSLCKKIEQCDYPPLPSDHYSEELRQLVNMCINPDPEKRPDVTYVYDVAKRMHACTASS
Sequence of Casein kinase II subunit alpha (Homo sapiens) (P68400 whole entry, looked up): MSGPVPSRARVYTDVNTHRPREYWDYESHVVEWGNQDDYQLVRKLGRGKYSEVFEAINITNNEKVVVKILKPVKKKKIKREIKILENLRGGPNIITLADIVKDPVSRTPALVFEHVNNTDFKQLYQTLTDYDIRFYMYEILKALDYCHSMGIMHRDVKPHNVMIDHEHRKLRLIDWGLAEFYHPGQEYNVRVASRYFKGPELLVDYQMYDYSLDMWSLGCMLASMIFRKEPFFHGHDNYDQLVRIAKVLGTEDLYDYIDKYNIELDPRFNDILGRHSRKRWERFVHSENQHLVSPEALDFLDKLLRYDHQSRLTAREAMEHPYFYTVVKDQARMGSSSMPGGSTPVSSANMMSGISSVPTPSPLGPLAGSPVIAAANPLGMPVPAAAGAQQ
Sequence of Sphingosine kinase 1 (Homo sapiens) (Q9NYA1 whole entry): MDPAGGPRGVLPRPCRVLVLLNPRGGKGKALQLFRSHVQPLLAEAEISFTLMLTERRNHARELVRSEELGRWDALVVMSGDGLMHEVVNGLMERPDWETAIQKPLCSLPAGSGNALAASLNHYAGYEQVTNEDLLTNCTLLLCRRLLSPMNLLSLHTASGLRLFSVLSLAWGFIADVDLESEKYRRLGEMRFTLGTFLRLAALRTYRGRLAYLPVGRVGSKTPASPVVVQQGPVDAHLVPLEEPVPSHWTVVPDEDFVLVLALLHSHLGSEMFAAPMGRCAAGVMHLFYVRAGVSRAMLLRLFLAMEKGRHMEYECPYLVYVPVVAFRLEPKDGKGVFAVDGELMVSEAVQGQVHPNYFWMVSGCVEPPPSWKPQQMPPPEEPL

Structure (SMILES): CN(c1ccc(NC(=O)NCCN2CCOCC2)cc1)c1ccnc(Nc2ccc(CS(C)(=O)=O)cc2)n1
- inhibition [1]: 7.75%
- inhibition [2]: 0.36%
- inhibition [3]: 0.38%
- inhibition [4]: 5.71%
- inhibition [5]: 11.9%
- inhibition [6]: 10.9%
- inhibition [7]: 8%
- inhibition [8]: 3.48%
- inhibition [9]: 3.83%
- inhibition [10]: 3.55%
- inhibition [11]: 95.2%
- inhibition [12]: 2.09%
- inhibition [13]: 4.64%
- inhibition [14]: 2.52%
- inhibition [15]: 1.94%
- inhibition [16]: 3.82%
- inhibition [17]: 3.91%
- inhibition [18]: 3.06%
- inhibition [19]: 3.17%
- inhibition [20]: 5.2%
